Test [1] in a line: Wnt pathway potentiators raising nuclear beta-catenin – imaging, WNT3A-conditioned medium, mouse C2C12, NPC library, primary screen (AID 1117326; in the data active means nuclear beta-catenin stimulation mostly above about 4.2%, no sharp cut-off; inactive means mostly below about 10%; further: reference of the scale not given here). As to conditions: stronger effect = higher value.
The nature of test [2]: stimulators of insulin release from INS-1E, primary screen, cell-based, 5 mM glucose, NPC library (AID 1117329;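 active means compound raises insulin release from rat beta cells at 5 mM glucose, no numeric limit stated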; further: reference of the scale not given here). Particulars: rat INS-1E insulin secretion, at 10 µM, stronger effect = higher value.
Test [3] is described as follows: growth inhibition of GSK3B-pretreated HCT116 cells – cell-based, CellTiter-Glo, 0.2 to 20 µM (AID 1117336). Particulars: HCT116 viability after GSK3B inhibitor, at 20 µM, stronger effect = higher value.
Test [4] is described as follows: inhibition of endothelial tube formation, primary screen, imaging, VEGF stimulated, CD31 staining, tube area, NPC library (AID 1117340;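 active means compound that reduces growth-factor-driven endothelial tube area in a mixed cell culture, no cutoff stated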). Particulars: VEGF-stimulated ADSC/ECFC co-culture, at 10 µM, stronger effect = higher value.
Test [5] in a line: GLP1 release stimulators, primary, NCI-H716, NPC library (AID 1117341;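 active means compound raises GLP1 secretion from the human gut endocrine cells, with no numeric limit stated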; further: reference of the scale not given here). As to conditions: NCI-H716 cells, at 10 µM, stronger effect = higher value.
A short description of test [6]: HCT116 colon cancer cell growth inhibition, primary screen, CellTiter-Glo luminescence, NPC library (AID 1117342;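 active means compounds that lower survival of HCT116 colon cancer cells in the luminescence readout, no numeric limit stated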). Particulars: at 20 µM (top of the series).
The nature of test [7]: reduced SW480 viability measured with CellTiter-Glo, NPC library, primary (AID 1117343;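 active means compounds that lower viability of the colon cancer cells in the luminescence readout, with no numeric limit stated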). As to conditions: CellTiter-Glo luminescence; at 20 µM (top of the series).
A short description of test [8]: NPC library primary testing for decreased DLD-1 cell viability via CellTiter-Glo (AID 1117346;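 active means compounds that lower survival of DLD-1 colon cancer cells in the luminescence readout, no cutoff given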). Particulars: DLD-1 viability, CellTiter-Glo luminescence; at 20 µM (top of the series).

Each structure is given as a SMILES string. Activity calls are given as the source filed them.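 How the source made its calls, unless noted: active means compounds lowering colon cancer cell viability after pretreatment blocking the GSK3B kinase; inactive means the rest.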 Positions of bridges follow the written chain, without caps; N, C: chain ends. Non-standard residues stand in square brackets, D forms with d. Residues, ends and D or L forms follow the SMILES beside them. hArg = N=C(N)NCCCC[C@H](N)C(=O)O; Mpa = O=C(O)CCS

On to `NC(=O)[C@@H]1CSSCCC(=O)N[C@@H](CCCCN=C(N)N)C(=O)NCC(=O)N[C@@H](CC(=O)O)C(=O)N[C@@H](Cc2c[nH]c3ccccc23)C(=O)N2CCC[C@H]2C(=O)N1` ([Mpa][hArg]GDWPC-NH2; disulfide 1-7), for which the nuclear beta-catenin stimulation in test [1] (at 10 µM) is 3.6% (inactive); in test [1] (stimulation, at 2 µM), 5.8%. In test [2], the insulin secretion stimulation was 3.95% (inactive). In test [3], the viability decrease is 19.6% (inactive). The tube area decrease in test [4] was 79.4% (active). Further, the GLP1 secretion stimulation in test [5] was -2.7% (inactive). In test [6], the inhibition of viability was 9.3% (inactive). Moreover, the viability decrease (inhibition) in test [7] is 0.7% (inactive); in test [8], 0.2% (inactive).

Consider `CCOc1ccc(NS(=O)(=O)c2ccc(N)cc2)nn1`, for which the nuclear beta-catenin stimulation was -0.3% (inactive) in test [1] (at 10 µM) and 0.4% in test [1] (stimulation, at 2 µM). The insulin secretion stimulation in test [2] was -0.2% (inactive). In addition, the viability decrease in test [3] was 1.55% (inactive). Further, the tube area decrease in test [4] was -25.2% (inactive). The GLP1 secretion stimulation in test [5] was 2.6% (inactive). Also, the inhibition of viability in test [6] was -1.7% (inactive). Also, the viability decrease (inhibition) in test [7] is 29.4% (inactive); in test [8] it was 4.15% (inactive).

On to `O=C(O)CCC(=O)O`, for which the nuclear beta-catenin stimulation is 0% (inactive) in test [1] (at 10 µM) and 0.2% in test [1] (stimulation, at 2 µM). Moreover, the insulin secretion stimulation in test [2] is -1% (inactive). The viability decrease in test [3] was -5.25% (inactive). Moreover, the tube area decrease in test [4] was -24.1% (inactive). The GLP1 secretion stimulation in test [5] was 1.6% (inactive). Also, the inhibition of viability in test [6] is -15.8% (inactive). Moreover, the results for the viability decrease (inhibition) in test [7] and in test [8] were 10% (inactive) and -6.5% (inactive), respectively.

For the compound `CCOc1c(N2CCOCC2)cnn(C)c1=O`, the nuclear beta-catenin stimulation was -0.3% (inactive) in test [1] (at 10 µM) and 4.4% in test [1] (stimulation, at 2 µM). Further, the insulin secretion stimulation in test [2] is 1.5% (inactive). The viability decrease in test [3] is -36.6% (inactive). The tube area decrease in test [4] was 4.1% (inactive). Moreover, the GLP1 secretion stimulation in test [5] is 0.1% (inactive). In addition, the inhibition of viability in test [6] is 11.2% (inactive). The viability decrease (inhibition) is 7.7% (inactive) in test [7] and -14.1% (inactive) in test [8].

For `COC(=O)c1cccnc1`, the nuclear beta-catenin stimulation in test [1] (at 10 µM) is 1% (inactive); in test [1] (stimulation, at 2 µM) it was 1.1%. The insulin secretion stimulation in test [2] is -1.6% (inactive). The viability decrease in test [3] was -2.7% (inactive). For the same compound, in test [4], the tube area decrease is -14.2% (inactive). The GLP1 secretion stimulation in test [5] was 1.1% (inactive). The inhibition of viability in test [6] was -7.2% (inactive). In addition, the viability decrease (inhibition) was 17.2% (inactive) in test [7] and 1.25% (inactive) in test [8].

For `O=C1c2ccccc2CCc2ccccc21`, the nuclear beta-catenin stimulation in test [1] (at 10 µM) was 0.9% (inactive); in test [1] (stimulation, at 2 µM), -0.9%. Further, the insulin secretion stimulation in test [2] is 2.7% (inactive). Also, the viability decrease in test [3] was 7% (inactive). In addition, the tube area decrease in test [4] was -5.3% (inactive). For the same compound, the GLP1 secretion stimulation in test [5] is -1.2% (inactive). Besides, the inhibition of viability in test [6] was 4.6% (inactive). In addition, the results for the viability decrease (inhibition) in test [7] and in test [8] were -8.4% (inactive) and 9.1% (inactive), respectively.

`Oc1ccc(CCNCCCCCCNCCc2ccccc2)cc1O`: the nuclear beta-catenin stimulation in test [1] (at 10 µM) was 5% (inactive); in test [1] (stimulation, at 2 µM), 0.9%. Moreover, the insulin secretion stimulation in test [2] was 27.8% (active). In test [3], the viability decrease was 83.3% (active). The tube area decrease in test [4] is 31.4% (inactive). Moreover, the GLP1 secretion stimulation in test [5] was 0.6% (inactive). Also, the inhibition of viability in test [6] was 83.5% (active). In addition, the results for the viability decrease (inhibition) in test [7] and in test [8] were 99.5% (active) and 101% (active), respectively.

On to `CC1CC(=O)NN=C1c1ccc(NCC(C)(C)NCC(O)COc2cc(Cl)ccc2C#N)cc1` (stereo unspecified), for which the nuclear beta-catenin stimulation in test [1] (at 10 µM) is -1.8% (inactive); in test [1] (stimulation, at 2 µM), 1.1%. Also, the insulin secretion stimulation in test [2] was 31.3% (active). Further, in test [3], the viability decrease was -8% (inactive). The tube area decrease in test [4] was 11.2% (inactive). Moreover, the GLP1 secretion stimulation in test [5] was 1% (inactive). Also, the inhibition of viability in test [6] was 23.2% (inactive). For the same compound, the results for the viability decrease (inhibition) in test [7] and in test [8] were 5.4% (inactive) and 15.4% (inactive), respectively.

For `CC[N+]1(CC)CCC(=C(c2ccccc2)c2ccccc2)C1C` (stereo unspecified), the nuclear beta-catenin stimulation in test [1] (at 10 µM) is -1.3% (inactive); in test [1] (stimulation, at 2 µM) it was -2.2%. The insulin secretion stimulation in test [2] is 1.7% (inactive). In test [3], the viability decrease was -4.6% (inactive). Besides, the tube area decrease in test [4] was -9.4% (inactive). Moreover, the GLP1 secretion stimulation in test [5] is 3.8% (inactive). The inhibition of viability in test [6] is 22.7% (inactive). In addition, the results for the viability decrease (inhibition) in test [7] and in test [8] were 1.6% (inactive) and 34.6% (inactive), respectively.

`O=C(OCC(O)CO)c1ccccc1Nc1ccnc2c(C(F)(F)F)cccc12` (stereo unspecified): the nuclear beta-catenin stimulation in test [1] (at 10 µM) is 1% (inactive); in test [1] (stimulation, at 2 µM), 0.5%. For the same compound, in test [2], the insulin secretion stimulation was -0.3% (inactive). The viability decrease in test [3] was -37% (inactive). For the same compound, in test [4], the tube area decrease was -5.3% (inactive). In addition, in test [5], the GLP1 secretion stimulation is 4.1% (inactive). Also, the inhibition of viability in test [6] is 12% (inactive). In addition, the results for the viability decrease (inhibition) in test [7] and in test [8] were 30.4% (inactive) and -17.2% (inactive), respectively.

In the case of `CCCCCOc1ccc(C2SC(=O)NC2=O)cc1OCC` (stereo unspecified), the nuclear beta-catenin stimulation in test [1] (at 10 µM) is -0.1% (inactive); in test [1] (stimulation, at 2 µM), 11.7%. Besides, the insulin secretion stimulation in test [2] was 0.7% (inactive). Further, the viability decrease in test [3] was 46.8% (inactive). Besides, the tube area decrease in test [4] is 5.8% (inactive). Besides, the GLP1 secretion stimulation in test [5] was 3.7% (inactive). Moreover, in test [6], the inhibition of viability is 32.6% (inactive). The results for the viability decrease (inhibition) in test [7] and in test [8] were 6.6% (inactive) and 11.8% (inactive), respectively.

Turning to `O=C(c1ccccc1)c1ccccc1`, the nuclear beta-catenin stimulation in test [1] (at 10 µM) is 0.7% (inactive); in test [1] (stimulation, at 2 µM), 1.3%. Besides, the insulin secretion stimulation in test [2] is -0.6% (inactive). Also, the viability decrease in test [3] is 8.9% (inactive). Also, the tube area decrease in test [4] was -20.2% (inactive). Also, the GLP1 secretion stimulation in test [5] was 2.4% (inactive). Also, the inhibition of viability in test [6] was 22.5% (inactive). Moreover, the figures for the viability decrease (inhibition) in test [7] and in test [8] were 21% (inactive) and 9.1% (inactive), respectively.

Take `O=[N+]([O-])c1ccc(Oc2ccc(N=C=S)cc2)cc1`: the nuclear beta-catenin stimulation was 36.7% (inactive) in test [1] (at 10 µM) and 1.6% in test [1] (stimulation, at 2 µM). Moreover, the insulin secretion stimulation in test [2] was -0.5% (inactive). The viability decrease in test [3] is 97.7% (active). Also, the tube area decrease in test [4] is 108% (active). In test [5], the GLP1 secretion stimulation was -5% (inactive). In addition, the inhibition of viability in test [6] was 98.9% (active). Moreover, the viability decrease (inhibition) in test [7] was 95.7% (active); in test [8], 100% (active).

For the compound `COC[C@@H](c1ccc(C(F)(F)F)cc1)N1CCN(C2(C)CCN(C(=O)c3c(C)ncnc3C)CC2)C[C@H]1C`, the nuclear beta-catenin stimulation in test [1] (at 10 µM) is 2.4% (inactive); in test [1] (stimulation, at 2 µM) it was 2.3%. The insulin secretion stimulation in test [2] was 2.8% (inactive). The viability decrease in test [3] was -44.2% (inactive). In addition, the tube area decrease in test [4] was 32% (inactive). The GLP1 secretion stimulation in test [5] was 3.1% (inactive). Moreover, the inhibition of viability in test [6] was 11.1% (inactive). Further, the viability decrease (inhibition) in test [7] is -3% (inactive); in test [8], 3.5% (inactive).

For the origin of these results see PubChem BioAssay.
